Experimental data taken from PubChem BioAssay.
The source made the active and inactive calls.

Columns and labels:
[1] = binders of probe aFSTL3 on microarray, primary screen, stem cell growth factor project, biochemical, small-molecule microarray, fluorescence 635/667 (AID 1064); details: higher = more signal;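 also: measures binding of the biotinylated anti-FSTL3 antibody to printed compounds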
[2] = binders from COS7 lysate, DM2A8 probe, primary screen, torsin A project, cell lysate, small-molecule microarray, fluorescence 635/667 (AID 1065); details: higher = more signal, COS7 lysate expressing mutant human TOR1A
[3] = binders of probe aFGF2 on microarray, primary screen, stem cell growth factor project, biochemical, small-molecule microarray, fluorescence 635/667 (AID 1067); details: higher = more signal;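 also: measures binding of biotinylated aFGF2 protein to printed compounds on slides; z-score merges feature fluorescence and signal-to-noise across triplicate slides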
[4] = binders of probe aFGF10 on microarray, primary screen, stem cell growth factor project, biochemical, small-molecule microarray, fluorescence 635/667 (AID 1071); details: higher = more signal;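 also: score merges 667 nm spot intensity and signal to noise from triplicate slides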
[5] = target: Neurogenic locus notch homolog protein 2 (Homo sapiens) (UniProt Q04721); assay: Notch2 binders on small-molecule microarrays, primary screen, biochemical, small-molecule microarray, 635 nm fluorescence, stem cell growth factors (AID 1073); details: Notch2 binding, higher = more signal
[6] = target: Pro-neuregulin-1, membrane-bound isoform (Homo sapiens) (UniProt Q02297); assay: NRG1 binders on small-molecule microarrays, primary screen, psychiatric disease protein project, biochemical, small-molecule microarray, fluorescence 635/667 (AID 1075); details: NRG1 binding, 635 nm fluorescence, higher = more signal;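 also: score combines 667 nm spot fluorescence with signal to noise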
[7] = system: Neuregulin-1 EGF-like domain; assay: binders of neuregulin-1 EGF-like domain, primary screen, biochemical, small-molecule microarray, 635 nm fluorescence (AID 1081); details: small-molecule microarray binding, higher = more signal;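 also: binding of the protein to compounds printed on small-molecule microarray slides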
[8] = FRG1 promoter luciferase signal modulators, primary screen, FRG1 inhibition for FSHD, cell-based, C2C12 myotubes, firefly/Renilla luciferase, luminescence (AID 1084); details: higher = more signal, called active from +8 up or from −8 down
[9] = binders of probe aFST on microarray, primary screen, stem cell growth factor project, biochemical, small-molecule microarray, fluorescence 635/667 (AID 1086); details: higher = more signal;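 also: score merges 667 nm fluorescence with signal-to-noise of each printed compound spot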
[10] = binders of probe aHhip on microarray, primary screen, stem cell growth factor project, biochemical, small-molecule microarray, fluorescence 635/667 (AID 1087); details: higher = more signal;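 also: score merges spot fluorescence at 667nm with spot signal to noise ratio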
[11] = system: PRMT1 (protein arginine N-methyltransferase 1); assay: PRMT1 binders on small-molecule microarrays, primary screen, biochemical, small-molecule microarray, 635 nm fluorescence (AID 1088); details: small-molecule microarray binding, higher = more signal;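 also: binding of Prmt1 protein to compounds spotted on small-molecule microarray slides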
[12] = yeast growth modulation, basal conditions, primary screen, YJM789 clinical isolate, OD600, 24 h (AID 1089);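 also: growth of clinical yeast isolate S. cerevisiae YJM 789 seeded 1000 cells per well; test concentration not given here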; details: S. cerevisiae YJM789 growth, higher = more signal, called active from +8 up or from −8 down
[13] = fission yeast growth modulation, primary screen, strain 972, OD600, 24 h, no modulator (AID 1090);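 also: basal condition with compound alone and no growth modifier present; test concentration not given here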; details: S. pombe 972 growth, higher = more signal, called active from +8 up or from −8 down
[14] = S. cerevisiae growth modulation with rapamycin, primary screen, strain BY4716, OD600, 96 h (AID 1091); details: higher = more signal, called active from +8 up or from −8 down; also: test concentration not given here
[15] = target: Torsin-1A-interacting protein 2 (Homo sapiens) (UniProt Q8NFQ8); assay: LULL1 binders on small-molecule microarray, primary screen, cell lysate, human LULL1 lysate, 635/667 nm fluorescence (AID 1092); details: hLULL1 lysate binding, 635 nm fluorescence, higher = more signal;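 also: probe is lysate of COS7 cells overexpressing human LULL1; score merges per-feature 667 nm fluorescence with signal-to-noise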
[16] = E. coli growth modulation, two-sided OD650, primary screen, E. coli filamentation project, strain DRC41, 24 h (AID 1093); details: OD650, 24 h, higher = more signal, called active from +8 up or from −8 down;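 also: MC1000 strain lacking acrAB efflux and sulA so SOS filamentation is blocked; test concentration not given here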
[17] = small-molecule microarray binders of probe aLefty2, primary screen, biochemical, biotinylated probe, 635/667 nm fluorescence (AID 1094); details: higher = more signal;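 also: score merges spot fluorescence near 667 nm with spot signal-to-noise ratio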
[18] = system: Noggin (protein binding on small-molecule microarray); assay: Noggin binders on small-molecule microarray, primary screen, biochemical, 635/667 nm fluorescence (AID 1095); details: 635 nm fluorescence, higher = more signal;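 also: score merges 667 nm feature fluorescence with signal to noise over triplicate slides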
[19] = target: Neurogenic locus notch homolog protein 3 (Homo sapiens) (UniProt Q9UM47); assay: NOTCH3 binders on small-molecule microarray, primary screen, biochemical, 635/667 nm fluorescence (AID 1096); details: NOTCH3 binding, 635 nm fluorescence, higher = more signal
[20] = small-molecule microarray binders of probe aEGFR, primary screen, biochemical, biotinylated probe, 635/667 nm fluorescence (AID 1097); details: higher = more signal;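 also: probe is a biotinylated anti-EGFR antibody binding compounds printed on slides; score combines fluorescence near 667 nm and signal to noise of each spot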

Chain of Pro-neuregulin-1, membrane-bound isoform (Homo sapiens) (Q02297 whole entry, looked up, the tested form may be a part, canonical isoform): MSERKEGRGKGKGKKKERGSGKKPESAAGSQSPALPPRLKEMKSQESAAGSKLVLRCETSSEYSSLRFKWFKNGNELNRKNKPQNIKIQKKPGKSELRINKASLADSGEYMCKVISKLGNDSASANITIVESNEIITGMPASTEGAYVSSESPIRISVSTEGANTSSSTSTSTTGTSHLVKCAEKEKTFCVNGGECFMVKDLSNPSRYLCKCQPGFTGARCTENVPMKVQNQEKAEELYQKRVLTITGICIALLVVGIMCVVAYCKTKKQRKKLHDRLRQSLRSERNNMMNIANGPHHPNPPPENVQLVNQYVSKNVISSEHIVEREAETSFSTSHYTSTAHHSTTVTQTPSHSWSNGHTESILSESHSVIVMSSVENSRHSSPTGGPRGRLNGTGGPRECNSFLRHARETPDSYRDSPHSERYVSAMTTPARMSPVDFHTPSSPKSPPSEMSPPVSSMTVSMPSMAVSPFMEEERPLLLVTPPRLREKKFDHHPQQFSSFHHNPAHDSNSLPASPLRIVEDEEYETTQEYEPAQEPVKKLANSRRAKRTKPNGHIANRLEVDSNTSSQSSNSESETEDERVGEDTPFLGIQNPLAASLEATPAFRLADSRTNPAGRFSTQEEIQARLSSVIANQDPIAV
Chain of Torsin-1A-interacting protein 2 (Homo sapiens) (Q8NFQ8 whole entry, looked up): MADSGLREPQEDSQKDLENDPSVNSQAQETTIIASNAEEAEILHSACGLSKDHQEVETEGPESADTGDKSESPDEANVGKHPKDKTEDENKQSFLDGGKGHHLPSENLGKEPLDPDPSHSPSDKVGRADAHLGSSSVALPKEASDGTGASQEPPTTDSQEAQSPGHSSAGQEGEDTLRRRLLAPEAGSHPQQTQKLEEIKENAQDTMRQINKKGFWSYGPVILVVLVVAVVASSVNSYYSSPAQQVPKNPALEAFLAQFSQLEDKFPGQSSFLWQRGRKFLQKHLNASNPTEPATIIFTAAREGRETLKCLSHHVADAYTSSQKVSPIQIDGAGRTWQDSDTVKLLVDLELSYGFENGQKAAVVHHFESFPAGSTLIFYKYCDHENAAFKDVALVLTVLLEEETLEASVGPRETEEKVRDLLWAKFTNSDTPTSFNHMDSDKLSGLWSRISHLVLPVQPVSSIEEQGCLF
Chain of Neurogenic locus notch homolog protein 2 (Homo sapiens) (Q04721 whole entry, looked up, canonical isoform): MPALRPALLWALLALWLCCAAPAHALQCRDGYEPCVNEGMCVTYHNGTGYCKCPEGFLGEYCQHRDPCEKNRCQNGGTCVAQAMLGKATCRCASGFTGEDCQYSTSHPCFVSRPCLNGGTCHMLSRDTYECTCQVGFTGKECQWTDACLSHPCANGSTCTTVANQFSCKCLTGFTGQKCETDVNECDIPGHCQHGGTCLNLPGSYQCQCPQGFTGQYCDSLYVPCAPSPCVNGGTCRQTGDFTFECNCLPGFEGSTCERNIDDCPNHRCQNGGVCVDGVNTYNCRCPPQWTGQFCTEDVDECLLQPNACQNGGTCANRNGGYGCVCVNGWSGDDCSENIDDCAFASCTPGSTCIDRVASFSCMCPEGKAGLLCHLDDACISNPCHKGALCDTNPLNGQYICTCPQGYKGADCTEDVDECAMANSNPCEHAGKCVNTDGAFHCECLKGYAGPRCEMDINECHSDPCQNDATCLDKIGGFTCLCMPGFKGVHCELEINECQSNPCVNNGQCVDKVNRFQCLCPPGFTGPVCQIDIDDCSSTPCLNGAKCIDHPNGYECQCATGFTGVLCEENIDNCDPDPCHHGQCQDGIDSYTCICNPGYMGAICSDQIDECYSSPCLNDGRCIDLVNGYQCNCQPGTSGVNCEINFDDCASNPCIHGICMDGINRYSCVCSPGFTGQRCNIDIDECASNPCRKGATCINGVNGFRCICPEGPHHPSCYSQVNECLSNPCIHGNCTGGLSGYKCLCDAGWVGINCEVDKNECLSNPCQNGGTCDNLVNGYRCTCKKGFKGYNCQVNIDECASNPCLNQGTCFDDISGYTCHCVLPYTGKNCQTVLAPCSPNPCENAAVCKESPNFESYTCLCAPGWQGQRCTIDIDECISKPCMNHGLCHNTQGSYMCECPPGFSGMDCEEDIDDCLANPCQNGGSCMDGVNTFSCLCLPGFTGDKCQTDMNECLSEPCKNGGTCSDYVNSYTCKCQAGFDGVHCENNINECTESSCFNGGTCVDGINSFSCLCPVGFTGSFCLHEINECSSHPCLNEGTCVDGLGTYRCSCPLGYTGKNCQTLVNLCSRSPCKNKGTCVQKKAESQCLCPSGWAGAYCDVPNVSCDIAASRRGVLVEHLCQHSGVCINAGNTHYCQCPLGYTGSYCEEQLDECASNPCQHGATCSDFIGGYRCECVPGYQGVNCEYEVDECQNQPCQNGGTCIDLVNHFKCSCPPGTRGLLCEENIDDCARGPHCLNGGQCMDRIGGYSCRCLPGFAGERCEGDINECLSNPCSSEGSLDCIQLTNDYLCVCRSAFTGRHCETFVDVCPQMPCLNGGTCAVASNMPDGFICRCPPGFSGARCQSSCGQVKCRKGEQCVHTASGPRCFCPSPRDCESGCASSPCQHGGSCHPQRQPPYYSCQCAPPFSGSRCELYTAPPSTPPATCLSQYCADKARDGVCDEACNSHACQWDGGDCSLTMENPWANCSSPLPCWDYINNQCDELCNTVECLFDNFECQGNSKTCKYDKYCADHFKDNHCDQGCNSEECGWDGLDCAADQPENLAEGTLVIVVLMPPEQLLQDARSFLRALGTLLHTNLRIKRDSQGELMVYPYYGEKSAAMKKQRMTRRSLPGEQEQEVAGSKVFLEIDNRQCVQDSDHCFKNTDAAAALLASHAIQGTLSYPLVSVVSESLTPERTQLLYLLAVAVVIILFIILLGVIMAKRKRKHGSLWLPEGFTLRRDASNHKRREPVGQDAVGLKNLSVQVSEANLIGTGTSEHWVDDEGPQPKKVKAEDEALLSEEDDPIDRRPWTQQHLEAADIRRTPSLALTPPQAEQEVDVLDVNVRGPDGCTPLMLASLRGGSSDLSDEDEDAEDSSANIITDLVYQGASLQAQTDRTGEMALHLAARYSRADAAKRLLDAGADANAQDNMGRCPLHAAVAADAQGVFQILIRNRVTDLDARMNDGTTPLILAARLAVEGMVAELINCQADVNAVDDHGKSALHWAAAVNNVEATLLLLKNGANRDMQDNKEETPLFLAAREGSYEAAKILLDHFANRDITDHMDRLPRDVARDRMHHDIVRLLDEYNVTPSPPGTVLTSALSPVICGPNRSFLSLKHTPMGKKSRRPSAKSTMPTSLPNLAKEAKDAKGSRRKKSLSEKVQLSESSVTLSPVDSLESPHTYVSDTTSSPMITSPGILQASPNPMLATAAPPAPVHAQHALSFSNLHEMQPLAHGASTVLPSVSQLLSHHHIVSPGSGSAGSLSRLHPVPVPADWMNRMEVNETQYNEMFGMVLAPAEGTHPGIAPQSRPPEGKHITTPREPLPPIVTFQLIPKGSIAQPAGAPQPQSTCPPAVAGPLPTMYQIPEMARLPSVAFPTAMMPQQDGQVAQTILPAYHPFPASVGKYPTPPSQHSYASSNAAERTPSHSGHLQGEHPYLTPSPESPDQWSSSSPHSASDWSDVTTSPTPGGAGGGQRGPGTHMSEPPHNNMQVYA

Structure (SMILES)	composite z-score [1]	composite z-score [2]	composite z-score [3]	composite z-score [4]	composite z-score [5]	composite z-score [6]	composite z-score [7]	z-score [8]	composite z-score [9]	composite z-score [10]	composite z-score [11]	z-score [12]	z-score [13]	z-score [14]	composite z-score [15]	z-score [16]	composite z-score [17]	composite z-score [18]	composite z-score [19]	composite z-score [20]
CC(CCN1CCCCc2nc(C)c(C)cc21)=NO[C@@H](C)c1cc(-c2c(C)cc(C)cc2C)no1	-0.0105	-0.454	-0.232	-0.33	-1.93	0.0782	-0.246	-1.49 (inactive)	-0.689	-0.134	0.0804	-1.73 (inactive)	-10.2 (active)	-0.199 (inactive)	-0.745	0.486 (inactive)	-0.126	-0.0547	-1.55	-0.343
CON=C(C)CCN1CCCc2nc(C)c(C)cc21	-0.411	-0.205	-0.0266	0.28	0.512	0.397	0.908	0.885 (inactive)	0.192	0.12	1.43	-0.596 (inactive)	-0.837 (inactive)	0.0921 (inactive)	1.92	0.0129 (inactive)	-0.0179	0.513	0.632	0.0376
CCOC(=O)NN=C1C[C@@H](O)[C@@H](O)[C@@H]2[C@@H]3C(=O)N(CC)C(=O)[C@@H]3CC[C@H]12	-0.431	0.36	-0.1	0.389	0.384	-0.313	0.539	-0.323 (inactive)	0.007	-0.153	-0.0481	0.213 (inactive)	0.324 (inactive)	0.71 (inactive)	0.458	0.312 (inactive)	-0.25	0.583	-0.387	-0.034
CCOC(=O)[C@H](CC(C)C)NC(=O)CCC1CC(OC(=O)NCCc2ccc(F)cc2)CC2(CCCC(COC(=O)NCCOC)O2)O1 (stereo not given in full)	0.12	0.305	-0.043	0.862	1.15	0.32	1.13	1.44 (inactive)	0.158	0.0092	1.41	0.513 (inactive)	1.13 (inactive)	1.5 (inactive)	1.7	-1.02 (inactive)	-0.025	0.382	0.998	-0.0975
O=C1[C@H]2[C@H]3[C@H](O)[C@H](O)CC(=NOC[C@@H](O)COCc4ccco4)[C@@H]3CC[C@H]2C(=O)N1Cc1ccc2c(c1)OCO2	-0.622	2.39	-0.292	-0.738	-0.541	-0.285	1.1	-0.196 (inactive)	-0.0769	0.2	1.4	0.421 (inactive)	0.674 (inactive)	0.463 (inactive)	-0.689	2.06 (inactive)	-0.172	1.17	-0.177	-0.0177
C[C@@H](c1ccccc1)N1C(=O)[C@H]2[C@H]3[C@H](O)[C@H](O)CC(=NOCc4ccccc4)[C@@H]3CC[C@H]2C1=O	1.67	-0.0647	-0.0203	0.0018	-0.578	-0.258	-0.521	0.717 (inactive)	0.401	-0.0672	-0.246	0.855 (inactive)	-0.293 (inactive)	0.512 (inactive)	0.379	-0.125 (inactive)	0.408	-0.29	-0.551	-0.203
CCOC(=O)[C@H](Cc1ccccc1)NC(=O)CCC1CC(OC(=O)NCc2ccc3c(c2)OCO3)CC2(CCCC(COC(=O)NCCOC)O2)O1 (stereo not given in full)	-0.444	1.85	-0.0533	0.688	0.994	0.63	0.773	1.75 (inactive)	0.412	0.524	1.56	-0.439 (inactive)	-0.25 (inactive)	-0.364 (inactive)	2.34	-0.141 (inactive)	-0.166	0.884	1.05	0.0059
CCCNC(=O)OC[C@H]1O[C@H](CCON=C2c3cc(OC)ccc3O[C@H](c3cccc(OC)c3)[C@H]2O)C=C[C@@H]1Oc1ccc(OC)cc1	-0.231	0.768	-0.0647	0.884	1.17	0.64	0.93	0.446 (inactive)	0.167	-0.0237	0.799	-0.409 (inactive)	0.464 (inactive)	0.479 (inactive)	0.972	0.8 (inactive)	0.451	0.716	0.468	0.0897
O=C1[C@H]2CCn3c(=O)n(-c4ccccc4)c(=O)n3[C@H]2[C@H](O)[C@@H]2O[C@H]12	-0.561	-0.0619	-0.0667	0.328	0.164	1.63	-0.125	-0.217 (inactive)	-0.0545	-0.305	-0.0775	0.689 (inactive)	-0.41 (inactive)	-0.206 (inactive)	-0.29	-0.0475 (inactive)	-0.225	0.224	-0.281	-0.181
